Compound activity (PubChem BioAssay)
LGR2 antag = inhibitors of bursicon-induced LGR2 CRE-luciferase signal, primary screen, cell-based, HEK293, CRE-luciferase reporter, bursicon stimulation | 0.35% of 380,000 active | bursicon-stimulated, 4 h | AID 720647, 2013 | Drosophila bursicon receptor LGR2 (rickets) | inhibition, % at 9.99 µM;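 active means drop in luminescence signal, shown as inhibition above about 50% in the replicate tests, limit read from the data, passing the limit was not always enough; inconclusive means probably only some replicates passing the limit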;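 further: agonist challenge used bursicon conditioned medium at about half maximal strength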
TROY NFkB inh = inhibitors of TROY-driven NF-kB signaling, primary screen, Q293 LMP1-TROYcd cells, NF-kB luciferase, uHTS; 0.98% of 360,000 active; Q293 LMP1-TROYcd NF-kB luciferase reporter, 4 h; inhibition, % at 10 µM; AID 1347056, 2019;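 active means compounds whose plate-normalised and pattern-corrected inhibition of the luciferase reporter signal at the single screening dose is 50% or more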
PAX8 inh HTS = inhibitors of PAX8-driven TPO luciferase reporter, primary screen, RMG-I cells, single concentration. inhibition, % at 12.6 µM. 1.2% of 360,000 active. AID 652154, 2013. SteadyGlo, 24 h;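 active means mean replicate inhibition at least 60% with every replicate also reaching 60%; inconclusive means only one of the two criteria is met; inactive means mean below 60% and not all replicates reaching 60%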;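 further: luciferase light reporting Pax8 driven TPO promoter activity; plate controls were median of neutral control wells for no effect and mitoxantrone controls for full effect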
EWS-Fli inh = EWS/Fli-driven NR0B1 reporter inhibitors, primary screen, A673 cells, NR0B1 luciferase, luminescence, MLPCN library; viability-normalised; inhibition, % at 12.6 µM; 0.67% of 350,000 active;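 active means mean inhibition of at least 50% after viability correction, with every replicate also passing that limit; inconclusive means mean reaches 50% but only one of two replicates passes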;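 further: firefly luciferase signal divided by Alamar Blue viability fluorescence both relative to DMSO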
TWEAK Fn14 block = inhibitors of TWEAK-Fn14 signaling, primary screen, luciferase reporter cells, uHTS; 2% of 360,000 active; TWEAK-stimulated Fn14 reporter cells, luciferase luminescence, 8 h; inhibition, % at 10 µM; in the data active means inhibition above about 50%
LMP1 NFkB inh = EBV LMP1-driven NF-kappaB luciferase reporter inhibitors, primary screen, cell-based, luminescence, single point; LMP1-induced NF-kappaB luciferase reporter cells; inhibition, % at 12.5 µM; 0.69% of 350,000 active; in the data active means inhibition above about 41%; inconclusive means no clear call, values can overlap the other calls;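 further: 0% = neutral control wells and 100% = reference inhibitor control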
The depositor's hits bear a star; u = inconclusive; x = no result given. This is a sample that favours compounds with a hit; in the whole collection about 3.1% have one here.

SMILES	LGR2 antag	TROY NFkB inh	PAX8 inh HTS	EWS-Fli inh	TWEAK Fn14 block	LMP1 NFkB inh
COc1ccc(-c2csc(/C(C#N)=C\c3ccc(O)c([N+](=O)[O-])c3)n2)cc1OC	-14	36	-11	14	60*	-2
Cc1ccc(C(=O)COC(=O)c2cccs2)cc1	x	59*	-143	x	43	-25
N#Cc1c(-c2ccccc2)nc(-c2ccccc2)nc1N1CCOCC1	x	x	x	x	79*	-10
CCCCc1nc(N2CCN(C(=O)c3ccco3)CC2)c(C#N)c2c1CCCC2	33	68*	8	x	-7	6
COCC(=O)N(Cc1cc2ccccc2[nH]c1=O)c1ccc(OC)cc1	10	-2	x	x	7	-6
O=C(NNC(=O)c1ccccc1-n1cccc1)c1ccc(Cl)c(Cl)c1	x	4	x	x	7	-14
Cc1ccc(NC(C(=O)c2ccccc2)c2ccccc2)cc1 (stereo unspecified)	-12	-17	80*	-18	3	26
COc1cc(C(=O)Nc2ccc(-c3nc4cc(C)ccc4o3)c(O)c2)cc(OC)c1OC	x	2	x	x	52*	12
N#C[C@@H]1[C@H](c2ccc(C3=CCCC3)cc2)[C@H](CO)N1C(=O)C1CCOCC1	13	x	-3	-3	x	x
COc1ccc(S(=O)(=O)N(C)C[C@@H]2OCCCC[C@@H](C)Oc3ccc(NC(=O)CCC(F)(F)F)cc3C(=O)N([C@H](C)CO)C[C@@H]2C)cc1	-11	x	-11	-9	x	x
CC(C)NC(=O)Nc1ccc2c(c1)C(=O)N([C@@H](C)CO)C[C@H](C)[C@H](CN(C)S(=O)(=O)c1cn(C)cn1)OCCCC[C@H](C)O2	-22	x	-11	-6	x	x
Cc1ccc(N(C)S(=O)(=O)c2cc(-c3cnc(C4CC4)o3)ccc2C)cc1	24	56*	12	13	78*	-7
O=S(c1cc(Cl)cc(Cl)c1O)c1cc(Cl)cc(Cl)c1O	-1	54*	-19	-1	-3	x
Cc1cc(-c2ccc(N3CCOCC3)cc2)nc2ccccc12	-59	-41	-63	-45	-29	-24
Cc1ccc(S(=O)(=O)Nc2ccc3c(c2)C(=O)N([C@@H](C)CO)C[C@@H](C)[C@@H](CN(C)C(=O)Nc2ccc(F)cc2)OCCCC[C@@H](C)O3)cc1	1	x	-4	7	x	x
COc1ccc(S(=O)(=O)Nc2ccc3c(c2)C(=O)N([C@@H](C)CO)C[C@@H](C)[C@@H](CN(C)S(=O)(=O)c2ccc(Cl)cc2)OCCCC[C@@H](C)O3)cc1	19	x	69*	4	x	x
Cc1ccc(C(=O)CSc2nc3ccccc3c(=O)[nH]2)cc1	x	-26	x	x	19	3
COc1ccc(C2CC(=O)N(C)c3ccccc3S2)cc1 (stereo unspecified)	x	57*	-20	-40	70*	7
COc1ccc(C(=O)N2[C@@H](C(C)C)COc3cc(Br)ccc3S2(=O)=O)cc1	19	31	65*	-1	39	14
CCOc1ccc(OCc2cccc(C(=O)N3CCOCC3)c2)cc1	x	-83	x	x	12	84*
Nc1nnc(CSCc2ccc(Cl)cc2)s1	-2	-10	-19	x	-19	1
C[C@@H]1CN([C@H](C)CO)S(=O)(=O)c2ccc(C3=CCCC3)cc2O[C@@H]1CN(C)Cc1cccc(C(=O)O)c1	18	x	-4	2	x	x
Cc1oc(-c2ccc3c(c2)OCCO3)cc1C(=O)NCC(=O)O	-67	2	-18	-64	19	-46
O=C(C[C@H]1CC[C@H](NC(=O)c2ccc(F)cc2)[C@@H](CO)O1)NCc1ccncn1	-13	x	x	x	x	x
COc1ccc(NC(=O)CSc2nnc(C3CC3)n2-c2ccccc2)cc1	x	-23	x	x	-12	2
SMILES	LGR2 antag	TROY NFkB inh	PAX8 inh HTS	EWS-Fli inh	TWEAK Fn14 block	LMP1 NFkB inh
Clc1ccc(CN2CCc3c([nH]c4ccccc34)C2)cc1Cl	20	-3	10	57*	-2	-10
COC(=O)C1CCN(c2cc(=O)n(C3CCCCC3)c(=O)[nH]2)CC1	x	x	x	x	95*	2
Cc1cc(N2CCN(C)CC2)ccc1NC(=O)c1ccc(-c2ccc(Cl)cc2)o1	-2	80*	13	23	94*	-1
CCn1nnc2cc(C(=O)NCCc3ccccc3F)ccc21	54*	31	4	56*	82*	u
O=C(/C=C/c1cccnc1)/C=C/c1cccnc1	15	72*	92*	73*	101*	-46
COc1ccc(-c2cc(C#N)nc(Cl)n2)cc1	-12	80*	2	-7	30	3
C[C@H](CO)N1C[C@H](C)[C@H](CN(C)Cc2ccncc2)Oc2ccc(NS(C)(=O)=O)cc2CC1=O	9	x	-6	8	x	x
CO[C@H]1CN(C)C(=O)c2cccc(C#N)c2OCC[C@@H]2CC[C@H](OC)[C@@H](CN(C)C(=O)[C@H]1C)O2	-15	x	3	-3	x	x
CC(C)C#Cc1cnc2c(c1)C(=O)N([C@@H](C)CO)C[C@H](C)[C@@H](CN(C)Cc1cncnc1)O2	-4	x	-13	-5	x	x
COc1c(S(=O)(=O)N2CCCCC2)ccc2c(S(=O)(=O)N3CCCCC3)cccc12	x	43	-5	x	64*	6
COc1ccc2c3c([nH]c2c1)[C@@H](CO)N(C(=O)C1CCCCC1)CC31CN(C(=O)NC(C)C)C1	-4	x	-9	-6	x	x
CN1C(=O)c2cc(NC(=O)Nc3cccc(Cl)c3)ccc2OC[C@@H]2O[C@@H](CC(=O)NCCc3ccncc3)CC[C@H]21	7	x	74*	-16	x	x
Cc1ccc(NC(=O)CSc2ccccc2NC(=O)c2ccccc2Cl)cc1Cl	-4	17	-11	-15	73*	-13
CN1C(=O)c2cc(NC(=O)C3CCCCC3)ccc2OC[C@H]2O[C@H](CC(=O)NCc3ccccc3F)CC[C@H]21	-23	x	-6	-2	x	x
COc1ccc(NC(=O)Cn2nnc(C(=O)NCc3ccccc3)c2N)c(OC)c1	12	12	30	2	-1	64*
CCc1ccc(-c2nc(CN3CCC(C(=O)N4CCN(c5ccccc5)CC4)CC3)c(C)o2)cc1	x	27	x	x	94*	-13
Cc1ccc(S(=O)(=O)n2c(N)nc3ccccc32)cc1	x	8	13	3	11	2
CC(=O)c1ccc(N2CCN(C(=O)COc3ccc(F)cc3)CC2)c(F)c1	x	21	x	x	-8	15
CN1C(=O)c2cc(NC(=O)C3CC3)ccc2OC[C@H]2O[C@@H](CC(=O)Nc3cccc(Cl)c3)CC[C@@H]21	-2	x	-9	3	x	x
COc1ccc(C=CC(=O)c2ccc(OCc3ccccc3)c(OC)c2)cc1OC	1	-20	23	1	-12	7
COc1ccc(-c2ccc(C3[C@H]4CNC[C@@H]3N4S(=O)(=O)c3cn(C)cn3)cc2)cc1 (stereo partly specified)	19	x	x	x	x	x
Cc1nn(C(=O)CN2C(=O)c3ccccc3C2=O)c(C)c1Br	x	x	x	x	95*	5
